Screening results deposited in PubChem BioAssay by National Center for Advancing Translational Sciences (NCATS).
HP1b chromo inh: HTS for Inhibitors of HP1-beta Chromodomain Interactions with Methylated Histone Tails | AlphaScreen HP1-beta / biotin-H3K9me3 peptide binding | Chromobox protein homolog 1 (Homo sapiens), P83916 | 390,000 compounds, 0.56% hits | Potency, µM (series often up to 114 µM), usual class: inhibitors | AID 540317, 2011; further: nearly all actives have a fitted effect of over 70% in size
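AlphaScreen: HP1-beta (50 nM) preformed 30 min with biotin-H3(1-18)K9me3 peptide (50 nM) in PBS pH 7.4, 0.01% Tween-20. Compound added for 30 min at RT, then streptavidin donor/nickel chelate acceptor beads (10 ug/mL) for 30 min.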
BAZ2B inh: qHTS Assay for Inhibitors of BAZ2B; AlphaScreen BAZ2B-H3K14Ac peptide displacement; Potency, µM (series often up to 114 µM), usual class: inhibitors; 360,000 compounds, 4.4% hits; further: nearly all actives have a fitted effect of over 60% in size
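Compounds, titrated to a top concentration of 110 uM, were incubated 30 min at room temperature with preformed BAZ2B/acetyl-K14 H3 peptide complex (50 nM each). Proximity signal was measured by AlphaScreen after 20 min with beads.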
G9a block: qHTS Assay for Inhibitors of Histone Lysine Methyltransferase G9a; Histone-lysine N-methyltransferase EHMT2 (Homo sapiens), Q96KQ7; G9a H3K9 monomethylation, AlphaScreen, 2 h; Potency, µM (titrated, usually from 102 µM), most hits filed as inhibitors; 350,000 compounds, 8.8% hits; further: nearly all actives have a fitted effect of over 75% in size
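Step 1: enzyme (final 20 nM) with compound, 15 min RT. Step 2: substrate peptide 500 nM and SAM 20 uM, 2 h RT. Step 3: anti-H3K9me1 antibody and AlphaScreen beads, 10 min, then plate read.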
PLK1 PBD inh: qHTS for Inhibitors of PLK1-PDB (polo-like kinase 1 - polo-box domain): Primary Screen; Plk1 PBD binding of FITC phosphopeptide, fluorescence polarization; 360,000 compounds, 2.8% hits; Potency, µM, actives largely listed as inhibitors; Serine/threonine-protein kinase PLK1 (Homo sapiens), P53350; further: series mostly up to about 57 µM; nearly all actives have a fitted effect of over 65% in size
Target sequence (P53350 whole entry, looked up, the tested form may be a part): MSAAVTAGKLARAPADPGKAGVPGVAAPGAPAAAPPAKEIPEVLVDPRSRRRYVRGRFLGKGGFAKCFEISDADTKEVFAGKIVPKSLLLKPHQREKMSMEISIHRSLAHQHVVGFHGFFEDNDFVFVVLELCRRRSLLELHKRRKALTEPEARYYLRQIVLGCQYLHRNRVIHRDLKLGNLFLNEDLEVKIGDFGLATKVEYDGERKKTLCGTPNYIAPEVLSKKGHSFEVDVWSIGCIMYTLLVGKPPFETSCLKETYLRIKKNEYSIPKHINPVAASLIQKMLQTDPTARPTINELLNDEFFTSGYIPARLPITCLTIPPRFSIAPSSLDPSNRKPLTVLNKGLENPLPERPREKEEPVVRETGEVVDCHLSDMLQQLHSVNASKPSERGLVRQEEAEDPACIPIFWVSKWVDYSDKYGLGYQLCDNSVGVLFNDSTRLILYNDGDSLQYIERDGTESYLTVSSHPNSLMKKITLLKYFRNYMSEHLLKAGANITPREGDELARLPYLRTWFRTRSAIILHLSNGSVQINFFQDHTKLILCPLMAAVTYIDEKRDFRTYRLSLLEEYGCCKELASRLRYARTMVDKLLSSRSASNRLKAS
Sfp inh: qHTS Assay for Inhibitors of Bacillus subtilis Sfp phosphopantetheinyl transferase (PPTase). AID 1490, 2009. 4'-phosphopantetheinyl transferase ffp (Bacillus subtilis), Q9F4F7. Biochemical Sfp PPTase activity, qHTS. Potency, µM, hits mostly inhibitors. 310,000 compounds, 3.5% hits;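 further: the enzyme is Sfp with the accession as filed and its product quenches rhodamine fluorescence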
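With Hepes-Na pH 7.6 buffer containing 10 mM MgCl2, Sfp (15 nM) modified BHQ-2-YbbR (12.5 uM) using rhodamine-CoA (5 uM). Two reads 30 minutes apart at 525/598 nm yielded each well's rate.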
JMJD2A Tudor: qHTS Assay for Inhibitors of JMJD2A-Tudor Domain | AlphaScreen JMJD2A-Tudor / H3K4me3 peptide binding | Potency, µM (top dose mostly 114 µM), actives largely listed as inhibitors | 390,000 compounds, 4.4% hits | AID 504339, 2011; further: nearly all actives have a fitted effect of over 50% in size
A number is an active result; n = inactive; u = inconclusive; x = not tested or not shown; ! = not active in a repeat; [ ] = another dose, or the depositor's remark. Rows were chosen to be rich in hits. Some 12% of all compounds tested hit in one or more screens of this group. The call rests on the fitted dose curve; in most records, active means well fitted curve in the direction sought with a large enough effect; inconclusive means small, poorly fitted or top-dose-only effect, or another doubt; inactive means no such curve, though single readings can be large; an effect the other way counts as inactive or inconclusive.

SMILES | HP1b chromo inh | BAZ2B inh | G9a block | PLK1 PBD inh | Sfp inh | JMJD2A Tudor
CCOc1ccc(NCc2cc3c(C(C)(C)C)nn(-c4ccccc4)c3[nH]c2=O)cc1 | u | 22.4µM | 39.8µM | n | n | 50.1µM
N#CC(C#N)=C1C=CC=CN1/C(=C\c1ccco1)C(=O)c1ccc(Cl)cc1 | n | u | u | 11.9µM | 14.1µM | u
c1cc(NC2CC2)nc(-c2ccoc2)n1 | x | x | n[0.501 µM] | x | 79.4µM | x
CC(=NNS(=O)(=O)c1cccc([N+](=O)[O-])c1)c1ccc(-n2ccnc2)cc1 | n | x | x | 19µM | x | n
CCNC(=O)c1sc(=S)n(CC)c1N | n | u | 13µM | 27µM | 50µM | n
Nc1ncnc2c1[nH]c(=O)n2C1CC(O)C(CO)O1 (stereo unspecified) | x | x | x | x | n | x
CCCNC(=O)C1(C)CCCN(C(=O)c2cc(C)n(C(C)(C)C)n2)C1 (stereo unspecified) | x | x | x | n | x | x
N#Cc1c(-c2ccccc2)nc2n1CCS2 | n | n | n | n | n | n
COc1ccc(-c2nc3cnc(OC)nc3n(C[C@H]3CCCO3)c2=O)cc1 | x | x | n[0.501 µM] | x | n | x
Cc1ccc(S(=O)(=O)N(C(=O)c2ccncc2)c2ccc(OC(=O)c3ccncc3)cc2)cc1 | n | n | u | n | n | n
O=Cc1ccc(Sc2nnc(-c3ccccc3)o2)c([N+](=O)[O-])c1 | n | 44.7µM | 39.8µM | u | n | u
CCN(CCNC(=O)C1CCN(c2nnc(-n3cccc3)s2)CC1)c1ccccc1 | n | n | 16µM | n | n | n
O=C(Nc1nnc(-c2ccncc2)o1)c1ccccc1 | n | 10µM | n | 7.5µM | n | 8.9µM
Cc1cc(=O)[nH]c(NN=C2CCC(C(C)(C)C)CC2)n1 (stereo unspecified) | n | n | 32µM | n | 50µM | n
CCc1nn(CC(=O)NC2CCN(Cc3ccccc3)CC2)c(=O)c2cc3cc(F)ccc3n12 | n | n | 45µM | n | n | n
CC(C)(C)Cn1nc(-c2ccc(Cl)cc2)c2c(N)ncnc21 | x | x | x | x | n | x
CCOC(=O)C1=CC(OC(CC)CC)C(NC(C)=O)C(N)C1 (stereo unspecified) | x | x | n[2.33 µM] | x | n | x
COc1ccc(-c2ccccc2)cc1NCc1ccccc1C | n | 50µM | u | n | n | u
COc1ccc(/C(C)=N/NC(=O)c2nnn(-c3nonc3N)c2CN(C)c2ccccc2)cc1 | n | n | n | n | n | n
O=S1(=O)c2ccccc2Nc2ccccc21 | n | n | n[0.501 µM] | n | n | n
O=C(/C=C/c1ccco1)Nc1ccc(Cl)c(-c2nc3cc(Cl)ccc3o2)c1 | n | n | n | x | x | n
CC(CNC(=O)c1cc2cc(S(=O)(=O)N3CCCCC3)ccc2n1C)c1ccccc1 (stereo unspecified) | n | n | n | x | x | n
COc1ccc(CNc2ncnc3c2nnn3C)cc1 | n | n | n | x | x | n
CSc1nc(=S)n(-c2cc(C)ccc2C)c(C)c1C(C)=O | n | u | n[0.501 µM] | n | n | n
O=C(C1=C(O)C(=O)N(CCN2CCOCC2)C1c1ccncc1)c1ccco1 (stereo unspecified) | n | n | u | n | n | n
SMILES | HP1b chromo inh | BAZ2B inh | G9a block | PLK1 PBD inh | Sfp inh | JMJD2A Tudor
O=C1OC(c2cccs2)=N/C1=C\c1ccc(-c2ccccc2Cl)o1 | u | n | 40µM | n | n | u
CCC1=C2CC[C@H]3C(=O)N(C)C(=O)[C@H]3[C@H]2[C@@]2(C)C(=O)N(CC3CC3)C(=O)N2C1=O | x | x | x | x | n | x
CN(CC(=O)Nc1cccc(F)c1)C(=O)c1cc(=O)[nH]c2ccccc12 | n | n | 8.9µM | n | x | n
CCOC(=O)/C(C#N)=C1\C(=O)N(Cc2ccccc2)c2ccccc21 | 14µM | 35µM | x | 3.4µM | 35µM | 20µM
CCOc1ccc(CNC(=O)C(=O)c2cn(CC(=O)N3CCOCC3)c3ccccc23)cc1OC | n | n | n | n | n | n
Cc1cc(CN2CCCC(CNC(=O)c3ccc(F)cc3)C2)cc(C)c1O (stereo unspecified) | n | n | 79µM | n | n | n
CO[C@@H](C(C)C)[C@@H](C)[C@@H]1OC(=O)C[C@@H]1O | x | x | x | x | n | x
O=C(CCc1ccc(O)c(O)c1)N/N=C/c1ccc2c(c1)OCO2 | u | n | x | n | 40µM | u
N[C@@H]1C(O)OC(CO)C(O)C1O (stereo partly specified) | x | x | n[2.33 µM] | x | n | x
CCC1=C(c2ccc(C)cc2)S(=O)(=O)N=C1N1CCC(C(=O)NCc2ccc(N(C)C)cc2)CC1 | n | u | 13µM | x | x | u
O=C(CNc1cc(S(=O)(=O)N2CCOCC2)ccc1NCC1CCCO1)Nc1ccc(F)c(F)c1 (stereo unspecified) | n | u | u | n | n | n
CC(C)c1ccc(-c2csc(NC(=O)c3cccs3)c2C(=O)O)cc1 | n | n | n | 33.6µM | n | n
CCCCCCCCOC(=O)C[N+](C)(C)C/C=C(/C)Cl | n | n | n | n | n | n
CC(C)OCCCN1CN(S(=O)(=O)c2cccs2)c2nc3ccccc3nc21 | n | n | 20µM | n | n | n
CCNc1nc(NCC)nc(N/N=C/c2ccc(O)c(O)c2)n1 | n | u | 39.8µM | n | 50.1µM | n
COc1c(OC(C)=O)ccc(/C=C/c2ccc3cccc(OC)c3n2)c1[N+](=O)[O-] | u | u | u | n | n | u
c1ccc(-c2nnc3sc(-c4csc5c4CCCC5)nn23)cc1 | u | n | 5µM | 11µM | 6.3µM | u
COc1ccc(-c2nc3cnc(N4CCN(C)CC4)nc3n(CCC#N)c2=O)cc1 | x | x | n[12.7 µM] | x | n | x
CN(CCOc1ccccc1)C(=O)C1CCC(=O)N(CCCN2CCCC2=O)C1 (stereo unspecified) | n | n | n | n | n | n
O=C(O)CC/C=C\CC[C@@H]1[C@@H](N2CCCCC2)[C@@H](O)C[C@@H]1OCc1ccc(-c2ccccc2)cc1 | x | x | u | x | n | x
Cc1ccc(-c2ccc(/C=C(\C#N)C(N)=S)n2C)cc1 | n | u | 10µM | n | n | u
CCN(CC)c1ccc(/C=N/N2CCN(Cc3ccccc3Cl)CC2)cc1 | u | 7.1µM | 8.9µM | n | n | 18µM
COc1ccc(OCC(=O)N2CCN(c3cccc(Cl)c3)CC2)cc1 | n | n | n | n | n | n
COC(=O)c1ccccc1NC(=O)CC(NCc1ccccc1)C(=O)O (stereo unspecified) | n | x | x | n | x | 28.2µM
CCC(C)C(=O)Nc1nc(C)c(-c2csc(Nc3cc(OC)ccc3OC)n2)s1 (stereo unspecified) | n | 50µM | 22µM | n | n | 50µM
COc1ccc2[nH]c(C)c(CCNC(=S)Nc3cc(C)cc(C)c3)c2c1 | u | 28µM | n | n | n | 50µM
